According to PubChem BioAssay AID1159580 (chemical genetic matrix, 2015):
Out of some 5,500 compounds screened, about 2,000 (36%) were called active. Roughly 18% stayed inconclusive and do not appear here. No stated cut-off is given here; in the data, active means normalized growth mostly below about 0.91 (no sharp cut-off); inconclusive means no clear call, values can overlap the other calls; inactive means mostly above about 0.92. Some of the results follow.

Assay: chemical genetic growth profiling, strain panel (AID 1159580);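 further: tested at 20 µM; growth read once vehicle control cultures reached saturation at 30 °C; 1 = growth at the plate median or of vehicle wells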
Conditions: S. cerevisiae deletion strains, growth OD

Measured: normalized growth

COc1ccc(-c2coc3cc(OC)cc(OC)c3c2=O)cc1
inactive: locus YAL021C, strain ccr4, stronger effect = lower value 1 | locus YAL026C, strain drs2, stronger effect = lower value 0.985 | locus YAL030W, strain snc1, stronger effect = lower value 0.987 | locus YBL061C, strain skt5, stronger effect = lower value 0.972 | locus YBR009C, strain hhf1, stronger effect = lower value 0.988 | locus YBR023C, strain chs3, stronger effect = lower value 0.97 | locus YBR171W, strain sec66, stronger effect = lower value 0.994 | locus YBR231C, strain swc5, stronger effect = lower value 0.989 | locus YBR279W, strain paf1, stronger effect = lower value 0.993 | locus YCL011C, strain gbp2, stronger effect = lower value 0.979 | locus YCL016C, strain dcc1, stronger effect = lower value 0.997 | locus YCL061C, strain MRC1, stronger effect = lower value 0.989 | locus YCL069W, strain vba3, stronger effect = lower value 0.996 | locus YCR088W, strain abp1, stronger effect = lower value 0.991 | locus YDL005C, strain med2, stronger effect = lower value 1 | locus YDL040C, strain nat1, stronger effect = lower value 0.987 | locus YDR001C, strain nth1, stronger effect = lower value 0.984 | locus YDR069C, strain doa4, stronger effect = lower value 1 | locus YDR137W, strain rgp1, stronger effect = lower value 0.974 | locus YDR159W, strain sac3, stronger effect = lower value 0.987 | locus YDR195W, strain ref2 1.04 | locus YDR297W, strain sur2, stronger effect = lower value 0.983 | locus YDR334W, strain swr1, stronger effect = lower value 1 | locus YDR335W, strain msn5, stronger effect = lower value 0.997 | locus YDR392W, strain spt3, stronger effect = lower value 0.843 | locus YEL003W, strain gim4, stronger effect = lower value 0.987 | locus YEL037C, strain rad23, stronger effect = lower value 0.988 | locus YEL061C, strain CIN8 (second series), stronger effect = lower value 0.99 | locus YER015W, strain faa2, stronger effect = lower value 0.99 | locus YER016W, strain bim1, stronger effect = lower value 0.99 | locus YER111C, strain swi4, stronger effect = lower value 0.991 | locus YER155C, strain BEM2 (second series), stronger effect = lower value 0.946 | locus YFR010W, strain ubp6, stronger effect = lower value 1 | locus YGL167C, strain pmr1, stronger effect = lower value 0.982 | locus YGL173C, strain kem1, stronger effect = lower value 0.98 | locus YGL227W, strain vid30, stronger effect = lower value 0.992 | locus YGL240W, strain doc1, stronger effect = lower value 0.982 | locus YGL253W, strain hxk2, stronger effect = lower value 0.995 | locus YHR013C, strain ard1, stronger effect = lower value 0.96 | locus YHR027C, strain rpn1, stronger effect = lower value 0.994 | locus YHR142W, strain chs7, stronger effect = lower value 0.93 | locus YJL092W, strain hpr5, stronger effect = lower value 0.991 | locus YJL095W, strain BCK1 (second series), stronger effect = lower value 1.01 | locus YJL115W, strain asf1, stronger effect = lower value 0.996 | locus YJL129C, strain trk1, stronger effect = lower value 0.969 | locus YJL154C, strain vps35, stronger effect = lower value 0.998 | locus YJL164C, strain tpk1, stronger effect = lower value 0.981 | locus YJL166W, strain qcr8, stronger effect = lower value 0.986 | locus YJL187C, strain SWE1, stronger effect = lower value 0.988 | locus YKL160W, strain elf1, stronger effect = lower value 0.986 | locus YKR026C, strain gcn3, stronger effect = lower value 0.988 | locus YKR091W, strain srl3, stronger effect = lower value 0.989 | locus YLL001W, strain dnm1, stronger effect = lower value 0.976 | locus YLL026W, stronger effect = lower value 0.987 | locus YLL041C, strain sdh2, stronger effect = lower value 0.991 | locus YLR027C, strain aat2, stronger effect = lower value 0.998 | locus YLR221C, strain rsa3, stronger effect = lower value 0.978 | locus YLR258W, strain gsy2, stronger effect = lower value 0.987 | locus YLR262C, strain YPT6 (second series), stronger effect = lower value 0.968 | locus YLR320W, strain mms22, stronger effect = lower value 0.971 | locus YLR342W, strain FKS1, stronger effect = lower value 0.994 | locus YLR357W, strain rsc2, stronger effect = lower value 0.988 | locus YLR370C, strain arc18, stronger effect = lower value 0.992 | locus YLR384C, strain iki3, stronger effect = lower value 0.987 | locus YML120C, strain ndi1, stronger effect = lower value 0.989 | locus YMR058W, strain fet3, stronger effect = lower value 0.987 | locus YMR125W, strain sto1, stronger effect = lower value 1.01 | locus YMR129W, stronger effect = lower value 0.987 | locus YMR205C, strain PFK2, stronger effect = lower value 0.959 | locus YMR231W, strain pep5, stronger effect = lower value 0.977 | locus YNL071W, strain lat1, stronger effect = lower value 0.988 | locus YNL209W, strain ssb2, stronger effect = lower value 0.995 | locus YNL248C, strain rpa49, stronger effect = lower value 0.999 | locus YNL322C, strain KRE1 (second series), stronger effect = lower value 0.994 | locus YNR049C, strain mso1, stronger effect = lower value 1 | locus YOR001W, strain rrp6, stronger effect = lower value 1.01 | locus YOR070C, strain gyp1, stronger effect = lower value 1.01 | locus YOR080W, strain dia2, stronger effect = lower value 1 | locus YOR083W, strain WHI5, stronger effect = lower value 0.984 | locus YOR106W, strain vam3, stronger effect = lower value 0.974 | locus YOR265W, strain rbl2, stronger effect = lower value 0.984 | locus YOR270C, strain vph1, stronger effect = lower value 0.885 | locus YOR290C, strain snf2, stronger effect = lower value 0.948 | locus YPL051W, strain arl3, stronger effect = lower value 0.972 | locus YPL078C, strain atp4, stronger effect = lower value 0.975 | locus YPL106C, strain sse1, stronger effect = lower value 0.964 | locus YPL240C, strain hsp82, stronger effect = lower value 0.984
